For experiment [1], the target named is Tyrosine-protein kinase CSK (Homo sapiens) (UniProt P41240). The following applies: at 1 µM.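 Further: each value is an averaged inhibition reading.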
The target of experiment [2] is T1, Discoidin domain-containing receptor 2 (Homo sapiens) (UniProt Q16832).
T1 sequence (whole entry): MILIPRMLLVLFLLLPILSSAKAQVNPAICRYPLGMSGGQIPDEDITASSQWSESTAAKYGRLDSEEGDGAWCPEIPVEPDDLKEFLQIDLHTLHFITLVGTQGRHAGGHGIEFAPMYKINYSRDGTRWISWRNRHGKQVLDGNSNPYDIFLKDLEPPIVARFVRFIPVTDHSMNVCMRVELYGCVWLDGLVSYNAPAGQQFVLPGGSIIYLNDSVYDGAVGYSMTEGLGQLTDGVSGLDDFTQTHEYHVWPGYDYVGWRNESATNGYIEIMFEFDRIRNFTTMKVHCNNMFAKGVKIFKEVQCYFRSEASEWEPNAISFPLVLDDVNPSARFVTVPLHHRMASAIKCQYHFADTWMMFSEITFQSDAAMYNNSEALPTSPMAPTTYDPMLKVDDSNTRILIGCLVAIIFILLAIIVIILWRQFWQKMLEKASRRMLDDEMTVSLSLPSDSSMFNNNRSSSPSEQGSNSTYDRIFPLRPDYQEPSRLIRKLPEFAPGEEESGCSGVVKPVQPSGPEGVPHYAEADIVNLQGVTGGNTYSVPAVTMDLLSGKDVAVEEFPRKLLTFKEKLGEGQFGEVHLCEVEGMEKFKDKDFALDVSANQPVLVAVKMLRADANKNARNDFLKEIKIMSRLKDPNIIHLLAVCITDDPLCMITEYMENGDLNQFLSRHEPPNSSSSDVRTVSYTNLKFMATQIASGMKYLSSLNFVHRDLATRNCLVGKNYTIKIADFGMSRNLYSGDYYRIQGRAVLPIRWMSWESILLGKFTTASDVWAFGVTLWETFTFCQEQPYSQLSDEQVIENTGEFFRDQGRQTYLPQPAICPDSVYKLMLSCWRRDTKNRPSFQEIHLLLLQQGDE
The following applies: at 0.1 µM.

In experiment [3] the target is T1, Discoidin domain-containing receptor 2 (Homo sapiens). The following applies: at 1 µM.
In experiment [4] the target is Epidermal growth factor receptor (Homo sapiens) (UniProt P00533). The following applies: at 0.1 µM.
Epidermal growth factor receptor (Homo sapiens), sequence (P00533 whole entry): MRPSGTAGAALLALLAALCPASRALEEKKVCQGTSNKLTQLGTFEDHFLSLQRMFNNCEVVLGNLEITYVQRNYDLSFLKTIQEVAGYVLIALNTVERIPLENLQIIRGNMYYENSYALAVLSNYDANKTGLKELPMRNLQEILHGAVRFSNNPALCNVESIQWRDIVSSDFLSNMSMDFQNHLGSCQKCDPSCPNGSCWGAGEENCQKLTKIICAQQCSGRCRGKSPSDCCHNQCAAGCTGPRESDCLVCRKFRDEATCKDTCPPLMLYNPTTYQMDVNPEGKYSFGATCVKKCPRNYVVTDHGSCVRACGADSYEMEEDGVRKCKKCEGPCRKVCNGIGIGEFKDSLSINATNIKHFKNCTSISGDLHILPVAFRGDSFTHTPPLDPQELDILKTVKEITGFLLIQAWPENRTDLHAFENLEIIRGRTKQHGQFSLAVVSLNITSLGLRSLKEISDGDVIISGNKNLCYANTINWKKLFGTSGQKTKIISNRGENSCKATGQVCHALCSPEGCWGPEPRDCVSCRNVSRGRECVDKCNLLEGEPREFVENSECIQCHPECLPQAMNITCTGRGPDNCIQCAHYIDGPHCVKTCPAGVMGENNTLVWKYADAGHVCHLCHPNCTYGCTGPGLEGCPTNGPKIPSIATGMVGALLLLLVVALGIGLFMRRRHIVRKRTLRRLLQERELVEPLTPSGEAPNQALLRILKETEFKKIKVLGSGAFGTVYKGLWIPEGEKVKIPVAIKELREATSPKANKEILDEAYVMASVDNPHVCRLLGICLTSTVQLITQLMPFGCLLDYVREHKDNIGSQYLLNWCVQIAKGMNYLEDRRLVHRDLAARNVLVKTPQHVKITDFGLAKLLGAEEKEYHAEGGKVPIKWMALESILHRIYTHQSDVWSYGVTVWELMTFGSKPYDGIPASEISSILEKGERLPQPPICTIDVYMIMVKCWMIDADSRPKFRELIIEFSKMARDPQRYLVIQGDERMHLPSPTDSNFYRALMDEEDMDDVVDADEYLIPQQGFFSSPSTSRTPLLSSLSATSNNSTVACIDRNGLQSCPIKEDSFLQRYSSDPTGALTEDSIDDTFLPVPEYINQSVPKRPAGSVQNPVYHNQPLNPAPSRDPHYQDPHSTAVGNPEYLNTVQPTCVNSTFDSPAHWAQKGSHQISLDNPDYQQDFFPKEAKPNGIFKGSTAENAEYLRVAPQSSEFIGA
Experiment [5] has the same target. The following applies: at 1 µM.
Experiment [6] relates to Epidermal growth factor receptor (Homo sapiens), P00533 [L858R]. The following applies: at 0.1 µM.
Epidermal growth factor receptor (Homo sapiens), P00533 [L858R], sequence (P00533 whole entry L858R): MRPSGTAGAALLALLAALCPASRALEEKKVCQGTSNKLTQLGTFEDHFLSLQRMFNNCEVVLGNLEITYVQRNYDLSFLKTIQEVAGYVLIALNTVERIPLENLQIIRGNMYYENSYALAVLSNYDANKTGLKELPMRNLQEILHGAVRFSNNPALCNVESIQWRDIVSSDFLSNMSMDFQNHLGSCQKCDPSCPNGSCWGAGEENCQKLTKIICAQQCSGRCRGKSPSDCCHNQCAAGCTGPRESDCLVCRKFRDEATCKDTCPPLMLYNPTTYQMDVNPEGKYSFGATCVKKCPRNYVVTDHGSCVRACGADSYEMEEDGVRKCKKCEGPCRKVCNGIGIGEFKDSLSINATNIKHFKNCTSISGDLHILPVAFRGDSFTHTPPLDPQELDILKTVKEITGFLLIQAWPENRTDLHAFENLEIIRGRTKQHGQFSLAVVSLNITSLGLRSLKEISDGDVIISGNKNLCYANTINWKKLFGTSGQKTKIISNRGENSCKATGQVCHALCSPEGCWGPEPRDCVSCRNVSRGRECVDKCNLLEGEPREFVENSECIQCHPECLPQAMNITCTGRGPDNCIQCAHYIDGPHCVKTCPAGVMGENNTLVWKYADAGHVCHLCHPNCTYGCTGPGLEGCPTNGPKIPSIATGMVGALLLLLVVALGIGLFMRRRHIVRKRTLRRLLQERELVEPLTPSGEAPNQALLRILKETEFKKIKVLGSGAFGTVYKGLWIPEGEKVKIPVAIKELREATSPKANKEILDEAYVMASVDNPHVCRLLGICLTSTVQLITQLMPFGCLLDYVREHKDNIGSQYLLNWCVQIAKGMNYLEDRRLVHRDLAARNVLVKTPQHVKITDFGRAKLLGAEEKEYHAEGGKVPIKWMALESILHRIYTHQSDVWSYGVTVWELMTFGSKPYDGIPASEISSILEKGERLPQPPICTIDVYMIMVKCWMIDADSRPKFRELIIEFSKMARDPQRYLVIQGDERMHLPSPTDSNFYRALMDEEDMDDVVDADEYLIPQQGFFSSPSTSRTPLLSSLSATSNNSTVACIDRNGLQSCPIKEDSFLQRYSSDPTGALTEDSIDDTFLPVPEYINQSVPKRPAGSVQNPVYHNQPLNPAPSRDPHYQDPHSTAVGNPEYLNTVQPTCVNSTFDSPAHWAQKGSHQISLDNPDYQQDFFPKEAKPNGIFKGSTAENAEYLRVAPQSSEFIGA
For experiment [7] the test system is unchanged. The following applies: at 1 µM.
The test system of experiment [8] is Epidermal growth factor receptor (Homo sapiens), P00533 [L861Q]. The following applies: at 0.1 µM.
Experiment [9] shares this test system. The following applies: at 1 µM.
Experiment [10] relates to Epidermal growth factor receptor (Homo sapiens), P00533 [T790M]. The following applies: at 0.1 µM.
Epidermal growth factor receptor (Homo sapiens), P00533 [T790M], sequence (P00533 whole entry T790M): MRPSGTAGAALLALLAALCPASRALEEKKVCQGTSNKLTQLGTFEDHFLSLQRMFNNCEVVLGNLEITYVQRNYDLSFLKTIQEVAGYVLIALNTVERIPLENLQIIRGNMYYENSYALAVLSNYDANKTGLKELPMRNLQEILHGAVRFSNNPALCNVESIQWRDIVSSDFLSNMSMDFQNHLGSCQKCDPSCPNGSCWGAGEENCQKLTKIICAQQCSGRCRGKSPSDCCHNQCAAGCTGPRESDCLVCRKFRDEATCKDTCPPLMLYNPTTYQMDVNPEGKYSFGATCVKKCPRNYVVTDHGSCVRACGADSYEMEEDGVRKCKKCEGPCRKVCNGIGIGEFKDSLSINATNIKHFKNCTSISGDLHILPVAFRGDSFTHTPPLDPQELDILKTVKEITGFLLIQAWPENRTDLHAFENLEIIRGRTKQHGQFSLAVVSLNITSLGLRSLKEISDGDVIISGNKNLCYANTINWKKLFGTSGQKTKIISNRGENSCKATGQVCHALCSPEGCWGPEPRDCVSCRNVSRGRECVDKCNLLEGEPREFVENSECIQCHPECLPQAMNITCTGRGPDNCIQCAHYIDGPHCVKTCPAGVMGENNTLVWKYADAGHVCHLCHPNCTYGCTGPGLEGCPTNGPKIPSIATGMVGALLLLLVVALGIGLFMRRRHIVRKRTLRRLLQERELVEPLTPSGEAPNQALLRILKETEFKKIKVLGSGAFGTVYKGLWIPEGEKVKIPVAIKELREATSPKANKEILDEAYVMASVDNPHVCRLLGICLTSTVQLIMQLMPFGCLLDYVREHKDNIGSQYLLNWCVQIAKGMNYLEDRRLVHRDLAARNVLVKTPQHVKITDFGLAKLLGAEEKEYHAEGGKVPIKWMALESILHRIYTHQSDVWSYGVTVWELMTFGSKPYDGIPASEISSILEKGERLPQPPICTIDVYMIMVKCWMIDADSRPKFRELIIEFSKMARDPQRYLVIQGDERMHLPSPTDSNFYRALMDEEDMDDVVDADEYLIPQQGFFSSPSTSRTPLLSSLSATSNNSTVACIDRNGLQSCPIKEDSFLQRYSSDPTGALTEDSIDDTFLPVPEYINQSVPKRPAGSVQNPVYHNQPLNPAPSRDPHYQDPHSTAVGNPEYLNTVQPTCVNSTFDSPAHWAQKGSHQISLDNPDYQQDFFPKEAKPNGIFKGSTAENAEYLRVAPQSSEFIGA

Tyrosine-protein kinase CSK (Homo sapiens), sequence (P41240 2-450 limits assumed): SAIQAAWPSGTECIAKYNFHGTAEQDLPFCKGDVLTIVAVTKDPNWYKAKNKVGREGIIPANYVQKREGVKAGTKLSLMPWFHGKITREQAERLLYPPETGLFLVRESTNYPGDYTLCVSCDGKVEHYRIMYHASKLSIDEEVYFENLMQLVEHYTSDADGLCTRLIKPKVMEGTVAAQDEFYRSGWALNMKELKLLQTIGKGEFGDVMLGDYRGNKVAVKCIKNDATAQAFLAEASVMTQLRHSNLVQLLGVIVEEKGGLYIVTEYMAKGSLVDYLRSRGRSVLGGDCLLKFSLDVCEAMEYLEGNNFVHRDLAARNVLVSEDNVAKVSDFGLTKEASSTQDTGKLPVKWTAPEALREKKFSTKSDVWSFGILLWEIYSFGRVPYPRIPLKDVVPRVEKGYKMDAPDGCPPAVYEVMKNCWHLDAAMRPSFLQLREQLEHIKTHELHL

In the case of `CCn1c(-c2nonc2N)nc2ccncc21`, the inhibition in [1] is -5.08%; in [2], 0.25%; in experiment [3], 0.08%; in experiment [4], 0.86%; in experiment [5], 2.64%; in experiment [6], -3.87%. In addition, the inhibition in [7] was -4.06%; in experiment [8] it was 0.79%; in experiment [9] it was -0.98%; in experiment [10], -0.65%.
As to `CCCN1CCC=C(c2ccc(Nc3nc(Nc4ccccc4C(N)=O)c4cc[nH]c4n3)c(C)c2)C1`, the inhibition in experiment [1] was determined as 1.79%; in [2] it was 1.12%; in experiment [3] it was 3.26%; in experiment [4], 3.3%; in experiment [5] it was 8.18%; in experiment [6], 0.06%. In addition, the inhibition in experiment [7] came out at 9.35%; in experiment [8] it was 1.44%; in experiment [9], 6.61%; in [10], 2.92%.
Turning to `CC1=C(C(=O)Nc2ccc3[nH]ncc3c2)C(c2ccc(Cl)c(Cl)c2)CC(=O)N1` (stereo not drawn), the inhibition in experiment [1] is 4.23%; in experiment [2], 3.12%; in experiment [3] it was 3.67%; in [4] it was 6.77%; in experiment [5], 8.22%; in experiment [6] it was 1.45%. For the same compound, the inhibition in experiment [7] worked out at 5.4%; in experiment [8] it was 1.95%; in experiment [9] it was 0.96%; in experiment [10] it was 0.19%.
As for `Cc1ccc(NC(=O)c2ccnc(N3CCCC3)c2)cc1-c1ccc(C(=O)NCC2CC2)cc1`, the inhibition is -0.29% in experiment [1]; 3.77% in [2]; 22.6% in experiment [3]; -4.33% in experiment [4]; -3.35% in [5]; -1.08% in experiment [6]. The inhibition in experiment [7] was -0.58%; in experiment [8] it was 2.11%; in experiment [9] it was -3.41%; in experiment [10], 1.68%.
As for `[O-][S+]1CCN(Cc2ccc(-c3ccc4ncnc(Nc5ccc(OCc6ccccc6)c(F)c5)c4c3)o2)CC1`, the inhibition in experiment [1] was -3.52%; in experiment [2], 0.34%; in [3], 0.62%; in [4], 84.1%; in experiment [5] it was 90.7%; in experiment [6], 42.6%. The inhibition in experiment [7] was 84.9%; in experiment [8] it was 39.7%; in experiment [9] it was 68.6%; in experiment [10], 4.05%.
Consider `COC(=O)Nc1nc2cc(Oc3ccc(NC(=O)Nc4cccc(C(=O)O)c4)cc3)ccc2[nH]1`, for which the inhibition in experiment [2] was 8.64%; in experiment [3], 48.8%; in experiment [4] it was -1.69%; in experiment [5], -2.11%; in experiment [6], 2.63%; in experiment [7], 2.26%. In addition, the inhibition in experiment [8] was found to be 2.15%; in experiment [9] it was 0.36%; in experiment [10], 1.78%.
As to `NS(=O)(=O)c1ccc(N/N=C2\C(=O)Nc3ccc(C(=O)NCCc4c[nH]cn4)cc32)cc1`, the inhibition in [1] amounted to 9.56%; in experiment [2] it was 1.41%; in [3], 5.19%; in [4] it was 2%; in experiment [5], 4.43%; in [6], 5.09%. In addition, the inhibition in [7] turned out to be 5.32%; in [8], 3.18%; in [9], 3.48%; in experiment [10] it was 2.7%.
As for `Cc1nn(C)c2cc(N(C)c3ccnc(Nc4cccc(S(N)(=O)=O)c4)n3)ccc12`, the inhibition in experiment [1] was 22.4%; in [2], -2.88%; in [4], 5.33%; in experiment [5] it was 13.9%; in experiment [6], 1.02%; in experiment [7], 16%. The inhibition in experiment [8] was 2.56%; in experiment [9] it was 9.38%; in [10], 1.34%.
`COc1cc2ncn(-c3cc(O[C@@H](C)c4ccccc4Cl)c(C(N)=O)s3)c2cc1OC`: the inhibition came out at 5.68% in experiment [1]; 1.33% in experiment [2]; 1.58% in experiment [3]; 0.08% in [4]; 7.32% in [5]; 5.96% in experiment [6]. Also, the inhibition came to 26.9% in [7], 3.26% in experiment [8], 7.73% in [9] and 1.35% in [10].
Turning to `Nc1nc(-c2ccccn2)c(-c2ccc3ncccc3n2)s1`, the inhibition in experiment [1] is 4.7%; in experiment [2], 3.14%; in experiment [3], -1.29%; in experiment [4], 1.32%; in [5] it was 1.23%; in experiment [6] it was 3.43%. Further, the inhibition was 2.31% in experiment [7], 1.79% in experiment [8], 4.31% in experiment [9] and 1.91% in experiment [10].
As to `COc1ccc(-c2nn3ncccc3c2-c2ccnc(Nc3ccc(Cl)c(C(F)(F)F)c3)n2)cc1`, the inhibition amounted to 5.3% in experiment [1]; 0.69% in experiment [2]; 3.24% in experiment [3]; 0.68% in experiment [4]; 3.67% in experiment [5]; 1.63% in experiment [6]. Besides, the inhibition in experiment [7] came out at 14.3%; in experiment [8], 2%; in experiment [9], 5.96%; in experiment [10] it was 0.44%.
Take `COc1ccc2cc(-c3c(-c4ccncc4)nc(-c4ccc([S+](C)[O-])cc4)n3C)ccc2c1` (stereo not drawn): the inhibition in experiment [1] was -2.89%; in experiment [2], 1.35%; in [3] it was 3.95%; in [4] it was 6.79%; in experiment [5], 3.4%; in experiment [6] it was 2.1%. Also, the inhibition in experiment [7] is 0.76%; in experiment [8], 1.88%; in experiment [9], 1.02%; in experiment [10], -0.14%.
`CNC(=O)c1cncc(/C=C/c2c(Cl)cccc2Cl)c1`: the inhibition in experiment [1] was 10.6%; in [2], 3.42%; in experiment [3], 21.2%; in [4], -0.54%; in experiment [5], 0.79%; in [6], 0.61%. Further, the inhibition was determined as 14.2% in [7], 2.27% in [8], 4.01% in experiment [9] and 1.23% in experiment [10].
Take `COc1ccc(-c2coc3ncnc(N)c23)cc1`: the inhibition in [1] was 0.88%; in experiment [2], 2.79%; in [3], 2.69%; in experiment [4], -0.38%; in experiment [5], 2.37%; in experiment [6], 1.46%. In addition, the inhibition in experiment [7] is 1.48%; in experiment [8], 1.51%; in experiment [9], -0.75%; in experiment [10], 1.2%.
`O=C1NC(=O)C(c2cccc(Cl)c2)=C1Nc1ccc(O)c(Cl)c1`: the inhibition was -5.59% in experiment [1]; -1.25% in experiment [2]; -1.13% in experiment [3]; -0.21% in experiment [4]; 1.12% in experiment [5]; -2.01% in experiment [6]. Also, the inhibition in [7] was -0.47%; in experiment [8], -0.43%; in experiment [9], -0.33%; in [10] it was -0.72%.
`COc1cc(C)c(NC(=O)CN(C)C)cc1Nc1nc(Nc2cccc(F)c2C(N)=O)c2cc[nH]c2n1`: the inhibition in experiment [1] is -0.35%; in experiment [2], 2.03%; in experiment [3], 0.4%; in [4], -1.1%; in experiment [5], 5.3%; in [6] it was 1.75%. Further, the inhibition was 6.19% in experiment [7], 2.96% in experiment [8], 5% in experiment [9] and 5.98% in experiment [10].

The term inhibition denotes the relative decrease from the control value, in per cent.

These data come from ChEMBL document CHEMBL1961873, “Compounds: GSK PKIS; Assays: Nanosyn kinase panel” (2012).
